Experimental data: PubChem BioAssay AID1159580 (chemical genetic matrix, 2015)
Values joined by “and” are separate entries in the source; they are usually repeats but may differ in a detail not shown here. Identical values can stand only once. In all, about 5,500 compounds went through this assay and about 2,000 (36%) were called active. Roughly 18% stayed inconclusive and do not appear here. No stated cut-off is given here; in the data, active means normalized growth mostly below about 0.91 (no sharp cut-off); inconclusive means no clear call, values can overlap the other calls; inactive means mostly above about 0.92. The list shows a part of the results.

Assay: chemical genetic growth profiling, strain panel (AID 1159580);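 further: tested at 20 µM; growth read once vehicle control cultures reached saturation at 30 °C; 1 = growth at the plate median or of vehicle wells; lower values mean less growth of the strain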
Conditions: S. cerevisiae deletion strains, growth OD

Measured: normalized growth

C[C@@H]1C[C@@H]([C@H](O)CC2CC(=O)NC(=O)C2)C(=O)[C@@H](C)C1
active: locus YAL013W, strain DEP1, hits give low values 0.0595 | locus YAL021C, strain ccr4, hits give low values 0.0677 | locus YAL026C, strain drs2, hits give low values 0.0607 | locus YAL030W, strain snc1, hits give low values 0.0538 | locus YBL061C, strain skt5, hits give low values 0.0591 | locus YBR009C, strain hhf1, hits give low values 0.0595 | locus YBR021W, strain FUR4, hits give low values 0.0961 | locus YBR023C, strain chs3, hits give low values 0.0612 | locus YBR171W, strain sec66, hits give low values 0.075 | locus YBR229C, strain ROT2, hits give low values 0.031 | locus YBR231C, strain swc5, hits give low values 0.0623 | locus YBR279W, strain paf1, hits give low values 0.0578 | locus YCL011C, strain gbp2, hits give low values 0.0569 | locus YCL016C, strain dcc1, hits give low values 0.0627 | locus YCL029C, strain bik1, hits give low values 0.0585 | locus YCL069W, strain vba3, hits give low values 0.058 | locus YCR088W, strain abp1, hits give low values 0.0589 | locus YDL005C, strain med2, hits give low values 0.0714 | locus YDL035C, strain GPR1, hits give low values 0.0555 | locus YDL040C, strain nat1, hits give low values 0.0555 | locus YDL074C, strain BRE1, hits give low values 0.0968 | locus YDL101C, strain DUN1, hits give low values 0.0509 | locus YDL134C, strain PPH21, hits give low values 0.0498 | locus YDL185W, strain tfp1, hits give low values 0.0581 | locus YDL192W, strain arf1, hits give low values 0.0598 | locus YDR001C, strain nth1, hits give low values 0.0564 | locus YDR069C, strain doa4, hits give low values 0.0601 | locus YDR101C, strain arx1, hits give low values 0.0579 | locus YDR137W, strain rgp1, hits give low values 0.0878 | locus YDR150W, strain NUM1, hits give low values 0.0592 | locus YDR159W, strain sac3, hits give low values 0.0889 | locus YDR162C, strain NBP2, hits give low values 0.0524 | locus YDR195W, strain ref2 0.129 | locus YDR297W, strain sur2, hits give low values 0.0532 | locus YDR318W, strain mcm21, hits give low values 0.0664 | locus YDR334W, strain swr1, hits give low values 0.0608 | locus YDR335W, strain msn5, hits give low values 0.059 | locus YDR388W, hits give low values 0.0549 | locus YDR392W, strain spt3, hits give low values 0.0763 | locus YDR502C, strain sam2, hits give low values 0.061 | locus YEL003W, strain gim4, hits give low values 0.0527 | locus YEL037C, strain rad23, hits give low values 0.0554 | locus YEL061C, strain CIN8 (second series), hits give low values 0.0592 | locus YEL061C, strain CIN8, hits give low values 0.0496 | locus YER015W, strain faa2, hits give low values 0.0595 | locus YER016W, strain bim1, hits give low values 0.0609 | locus YER110C, hits give low values 0.0708 | locus YER111C, strain swi4, hits give low values 0.0709 | locus YER155C, strain BEM2 (second series), hits give low values 0.0899 | locus YER155C, strain BEM2, hits give low values 0.0629 | locus YER167W, strain BCK2, hits give low values 0.0564 | locus YFR010W, strain ubp6, hits give low values 0.0674 | locus YGL078C, strain dbp3, hits give low values 0.0553 | locus YGL086W, strain mad1, hits give low values 0.0574 | locus YGL167C, strain pmr1, hits give low values 0.0714 | locus YGL173C, strain kem1, hits give low values 0.0657 | locus YGL227W, strain vid30, hits give low values 0.06 | locus YGL240W, strain doc1, hits give low values 0.0796 | locus YGL248W, strain PDE1, hits give low values 0.0442 | locus YGL253W, strain hxk2, hits give low values 0.0535 | locus YGR078C, strain PAC10, hits give low values 0.0533 | locus YGR135W, strain pre9, hits give low values 0.0644 | locus YGR229C, strain SMI1, hits give low values 0.0652 | locus YGR252W, strain gcn5, hits give low values 0.175 | locus YHR013C, strain ard1, hits give low values 0.0947 | locus YHR027C, strain rpn1, hits give low values 0.0594 | locus YHR030C, strain SLT2, hits give low values 0.0489 and 0.101 | locus YHR079C, strain IRE1 (second series), hits give low values 0.0562 | locus YHR079C, strain IRE1, hits give low values 0.107 | locus YHR094C, strain hxt1, hits give low values 0.0562 | locus YHR129C, strain ARP1, hits give low values 0.0564 | locus YHR142W, strain chs7, hits give low values 0.0716 | locus YHR200W, strain rpn10, hits give low values 0.0589 | locus YIL066C, strain RNR3, hits give low values 0.0491 | locus YIL073C, strain SPO22, hits give low values 0.114 | locus YIL125W, strain kgd1, hits give low values 0.0558 | locus YIR030C, strain dcg1, hits give low values 0.0576 | locus YJL092W, strain hpr5, hits give low values 0.0581 | locus YJL095W, strain BCK1 (second series), hits give low values 0.0549 | locus YJL095W, strain BCK1, hits give low values 0.0583 and 0.105 | locus YJL115W, strain asf1, hits give low values 0.0707 | locus YJL129C, strain trk1, hits give low values 0.0813 | locus YJL134W, strain LCB3, hits give low values 0.0474 | locus YJL154C, strain vps35, hits give low values 0.0577 | locus YJL164C, strain tpk1, hits give low values 0.0602 | locus YJL166W, strain qcr8, hits give low values 0.0579 | locus YJL168C, strain set2, hits give low values 0.0578 | locus YJL187C, strain SWE1 (second series), hits give low values 0.0445 | locus YJL187C, strain SWE1, hits give low values 0.0553 | locus YJR043C, strain POL32, hits give low values 0.0691 | locus YJR066W, strain TOR1, hits give low values 0.000656
